# CYP2C19 activ: increases human CYP2C19 enzyme activity. recombinant CYP2C19, luciferin-H EGE luminescence; hits give high values; 0 = fully inhibited enzyme, 1 = untreated enzyme. 96,000 tested, under 10 active. activation factor at 5 µM. P33261;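 active means activation factor of at least 2 at 5 µM in the primary screen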
# CYP2C19 inh: inhibitors of human CYP2C19 | P33261 | CYP2C19 Supersomes, luciferin-H EGE luminescence, 30 min | inhibition, % at 5 µM | actives 21% (n = 96,000) | AID 778;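 active means CYP2C19 inhibition above a set limit at 5 µM in the primary screen, cut at about 50% in these data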
# CYP2C9 activ: increases human cytochrome P450 2C9 activity; P11712; recombinant CYP2C9, luciferin-H conversion, luminescence; hits give high values; factor 1 = untreated enzyme, 0 = blocked; activation factor at 5 µM; actives 1.4% (n = 96,000);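 active means activation factor of 2 or more for CYP2C9 at a 5 µM dose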
# Pyk2 oligo antag: Pyk2 (human) oligomerization antagonism | Q293 cells, Pyk2 FERM NanoBiT luminescence; hits give low values | z-score (the deposit names both 25 µM and 10 µM) | actives 0.83% (n = 99,000) | AID 1347419;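 active means Z-score of -3 or lower, scaled per plate to the spread of control and sample wells; inactive means z-score above -3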;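 further: negative z-score means lost luminescence so less FERM oligomerization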
# CYP2C9 inhib: blocks human cytochrome P450 2C9; CYP2C9 Supersomes, luciferin-H conversion, luminescence; inhibition, % at 5 µM; actives 20% (n = 96,000);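 active means blocking of liver enzyme CYP2C9 beyond about 50% at 5 µM, limit read from the data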
# A number is an active result; - = inactive; . = no result shown. Most compounds without a hit are left out; they make up all but 28% or so of the library.
SMILES,CYP2C19 activ,CYP2C19 inh,CYP2C9 activ,Pyk2 oligo antag,CYP2C9 inhib
CC1CCCC(C)N1C(=O)CSc1nnc(COc2ccccc2)n1-c1ccccc1 (stereo unspecified),-,64.8,-,-,-
COc1ccc(OC)c(S(=O)(=O)N(C)CC(=O)N2CCN(c3cccc(Cl)c3)CC2)c1,-,85,-,-,92
Cc1cc(C=O)c(C)n1-c1ccc(N2CCOCC2)cc1,.,.,.,-,.
COc1ccc(C2(CNC(=O)Cc3ccc(OC)c(OC)c3)CCOCC2)cc1,-,-,-,-,-
Cc1nc2c(-c3ccc(F)cc3)c(C)nn2c(C)c1CCC(=O)N1CCN(c2ccccc2)CC1,-,50,-,.,56
COc1ccccc1Nc1ncnc2ccc(C)cc12,-,-,-,-,-
O=S(=O)(Nc1nc2c(s1)CCCC2)c1ccc(F)cc1,-,-,-,-,-
Cc1cc(C)c(-c2c(O)c3cnn(-c4ccccc4)c3[nH]c2=O)c(C)c1,.,.,.,-,.
Cc1ccc(C(c2sc3ncnn3c2O)N2CC(C)CC(C)C2)cc1 (stereo unspecified),-,76,-,.,-
CCOC(=O)CCN(Cc1cccs1)S(=O)(=O)c1ccc(Cl)cc1,-,68,-,-,-
Cc1ccc(OCC(=O)N2CCC(N3CCCCCC3)CC2)cc1,-,-,-,-,-
O=C(Cn1cc2c(n1)CCCCC2)NCc1ccccn1,-,-,-,.,-
O=C(NCCCn1ccnc1)c1ccc(Br)c(S(=O)(=O)N2CCOCC2)c1,-,53.1,-,-,94.9
Cn1c(=O)[nH]c(=O)c2c1nc(N1CCN(Cc3ccccc3)CC1)n2CCSc1ncccn1,-,75.4,-,.,-
O=C(NNS(=O)(=O)c1ccccc1)c1ccc(O)cc1,.,.,.,-,.
Cc1cc(C=O)c(C)n1-c1cc(C(F)(F)F)ccc1N1CCOCC1,-,91.5,-,-,-
CC(=O)OC(C(=O)Nc1ccccc1)C(C)S(=O)(=O)c1ccccc1 (stereo unspecified),-,65,-,-,-
COc1cc2c(cc1OC)-c1nnc(-c3cccs3)n1C1(CCCC1)C2,-,-,-,-,-
Cc1ccc(-c2ccc(/C=N/NC(=S)Nc3ccccc3)o2)cc1[N+](=O)[O-],-,65,-,-,53
CS(=O)(=O)N(CC(=O)Nc1ccc2c(c1)OCCO2)Cc1ccc(Cl)cc1,-,-,-,-,-
CCCN1C/C(=C/c2cccc([N+](=O)[O-])c2)C(=O)/C(=C/c2cccc([N+](=O)[O-])c2)C1,-,61.4,-,-,-
CCOc1cc(C(=S)N2CCCCC2)ccc1OCC(=O)NCc1ccccc1,-,58,-,-,83
Cc1ccc(NC(=S)NC(NC(=O)c2ccccc2C)C(Cl)(Cl)Cl)c(C)c1 (stereo unspecified),-,-,-,-,73
CN1C=CC=C/C1=C(\C#N)c1nc2ccccc2[nH]1,-,-,-,-,-
CCOC(=O)c1ccc2[nH]c(C)c(C)c2c1,.,.,.,-,.
SMILES,CYP2C19 activ,CYP2C19 inh,CYP2C9 activ,Pyk2 oligo antag,CYP2C9 inhib
Cn1c(=O)c2c(ncn2Cc2ccc(Cl)c(Cl)c2)n(C)c1=O,-,92,-,-,61
COc1ccccc1C1CN(c2ccc(F)cc2F)N=C1c1cccs1 (stereo unspecified),-,70,-,-,91
CCNCc1cc(OCC)c(OCC(=O)NCCc2ccccc2)cc1Cl,-,88,-,-,-
COC(=O)c1c(N=CN(C)C)c(C#N)c2n1CCCC2,-,-,-,-,-
Cc1nc2c(-c3ccccc3)c(C)nn2c(C)c1CCC(=O)N1CCOCC1,-,-,-,-,-
CCn1c(SCc2ccc(C)cc2)nnc1-c1cnccn1,-,-,-,-,-
CC(=O)N(Cc1c(C#N)c2ccccc2n1C)c1ccccc1,.,.,.,-,.
CN1CCC2(CC1)Nc1nc(SCc3ccc(Cl)cc3)nn1C1=C2CN(C)CC1,-,-,-,-,-
Cc1cc(C)c(C)c(C(=O)CSc2nnc(C)c(=O)[nH]2)c1C,-,-,-,.,94
COc1ccc(C(C[N+](=O)[O-])c2c(-c3ccccc3)cc3ccccn23)c(OC)c1 (stereo unspecified),-,-,-,-,70.5
O=C(NCc1ccc(F)cc1)C(c1ccncc1)N(C(=O)c1csnn1)C1CC1 (stereo unspecified),-,53.5,-,-,-
CCc1ccc(OCC(=O)NC(=S)Nc2ccc(S(=O)(=O)NC3CCCCC3)cc2)cc1,-,-,-,-,74
CCOC(=O)N1CCN(C(=O)Nc2cccc(Cl)c2)CC1,-,61,-,-,-
COc1ccccc1C(OC(=O)c1cccs1)C(=O)NCc1ccco1 (stereo unspecified),-,58.4,-,-,-
Cc1ccccc1N(CC(=O)NCC1CCCO1)C(=O)C1(C)CC(=O)N=C2C=CC=CN21 (stereo unspecified),-,-,-,-,-

# Compound activity (PubChem)
